{"source": "paper PMC4336329", "about": "(PLoS ONE, 2015)", "note": "The whole screen tested about 310,000 compounds, of which about 14,000 (4.5%) showed an effect of 50% or more. Effects have a minus sign here. The full list was thinned out, with strong results kept by preference.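 Note: peak tail current of the secondary pulse compared with the same well before compound.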"}
{"molecular_target": "human ether-à-go-go-related gene (hERG) potassium channel (human, UniProt Q12809)", "sequence (Q12809 whole entry, looked up)": "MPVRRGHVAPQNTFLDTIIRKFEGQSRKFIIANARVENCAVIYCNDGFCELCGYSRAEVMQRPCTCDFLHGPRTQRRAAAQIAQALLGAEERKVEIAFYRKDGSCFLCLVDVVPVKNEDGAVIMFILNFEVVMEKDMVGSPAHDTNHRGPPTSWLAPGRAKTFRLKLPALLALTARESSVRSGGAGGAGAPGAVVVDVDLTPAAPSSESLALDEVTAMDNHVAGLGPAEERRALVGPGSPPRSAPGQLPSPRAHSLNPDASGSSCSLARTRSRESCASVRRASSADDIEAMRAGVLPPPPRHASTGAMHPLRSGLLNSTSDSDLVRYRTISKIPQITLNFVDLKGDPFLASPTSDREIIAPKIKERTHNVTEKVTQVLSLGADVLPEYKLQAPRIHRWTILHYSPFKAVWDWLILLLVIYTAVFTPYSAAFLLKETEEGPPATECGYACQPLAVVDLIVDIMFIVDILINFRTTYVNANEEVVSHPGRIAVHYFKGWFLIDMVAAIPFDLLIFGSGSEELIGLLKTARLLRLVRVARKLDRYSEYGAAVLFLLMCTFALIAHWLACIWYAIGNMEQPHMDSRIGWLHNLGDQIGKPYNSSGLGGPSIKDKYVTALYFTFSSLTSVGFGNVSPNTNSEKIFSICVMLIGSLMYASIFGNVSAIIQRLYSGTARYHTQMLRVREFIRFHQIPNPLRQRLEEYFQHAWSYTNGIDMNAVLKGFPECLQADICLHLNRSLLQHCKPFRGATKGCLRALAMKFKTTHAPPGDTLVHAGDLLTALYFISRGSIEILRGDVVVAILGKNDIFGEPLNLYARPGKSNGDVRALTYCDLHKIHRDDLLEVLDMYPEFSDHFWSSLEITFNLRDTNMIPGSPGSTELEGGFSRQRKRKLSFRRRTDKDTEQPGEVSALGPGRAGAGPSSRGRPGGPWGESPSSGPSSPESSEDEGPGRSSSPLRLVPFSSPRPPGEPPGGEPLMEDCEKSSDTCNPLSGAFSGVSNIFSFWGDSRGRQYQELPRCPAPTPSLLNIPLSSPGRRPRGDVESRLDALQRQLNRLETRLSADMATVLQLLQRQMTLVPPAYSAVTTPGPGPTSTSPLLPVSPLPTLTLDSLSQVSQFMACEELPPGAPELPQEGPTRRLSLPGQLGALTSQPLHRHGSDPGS", "assay": "primary screen, population patch clamp on CHO cells stably expressing hERG; higher = less effect of the substance", "units": {"hERG current change (%, negative = inhibition) at 10uM": "%"}}
{"molecule": "CC(=O)N1CCN(C(=S)c2ccc([N+](=O)[O-])cc2)CC1", "hERG current change (%, negative = inhibition) at 10uM": -3.4}
{"molecule": "COc1ccccc1N1CCN(C(=O)CCSCc2ccccc2F)CC1", "hERG current change (%, negative = inhibition) at 10uM": 4.41}
{"molecule": "Cc1nc2ccccc2c(=O)n1NC(=O)C1CC1", "hERG current change (%, negative = inhibition) at 10uM": 16.3}
{"molecule": "O=C(c1cccc(S(=O)(=O)N2CCCCCC2)c1)N1CCN(c2ccccc2)CC1", "hERG current change (%, negative = inhibition) at 10uM": -68.8}
{"molecule": "O=C(N/N=C/c1ccoc1)c1ccccc1Br", "hERG current change (%, negative = inhibition) at 10uM": 16.9}
{"molecule": "O=C(C[n+]1cc(-c2ccccc2)n2c1CCC2)Nc1nc(-c2ccccc2)cs1.[Cl-]", "hERG current change (%, negative = inhibition) at 10uM": -35.1}
{"molecule": "Cc1ccc(CN2C(=O)CNC2=S)cc1", "hERG current change (%, negative = inhibition) at 10uM": 9.68}
{"molecule": "CCC(C)N1C(=S)SC(C)(C)C1N(O)C(=O)NC1CCCCC1", "note": "(centres unmarked)", "hERG current change (%, negative = inhibition) at 10uM": 9.19}
{"molecule": "COC(=O)[C@@H](NC(=O)N(C1CCCCC1)C1CCCCC1)C(C)C", "hERG current change (%, negative = inhibition) at 10uM": -7.86}
{"molecule": "Cc1nc2ncnn2c(C)c1C/C=C/c1ccccc1", "hERG current change (%, negative = inhibition) at 10uM": -15.3}
{"molecule": "CCn1c(SCC#N)nc2c(c1=O)C1(CCCC1)Cc1ccccc1-2", "hERG current change (%, negative = inhibition) at 10uM": 2.38}
{"molecule": "O=C(CCCSc1nc2ccccc2c(=O)[nH]1)c1ccc(F)cc1", "hERG current change (%, negative = inhibition) at 10uM": 3.3}
{"molecule": "COc1ccc(OC)c(S(=O)(=O)N2CCC3(CC2)CC(=O)c2ccccc2O3)c1", "hERG current change (%, negative = inhibition) at 10uM": -47.1}
{"molecule": "CC(=O)NCCC(=O)Nc1nc(-c2ccccc2Cl)cs1", "hERG current change (%, negative = inhibition) at 10uM": -9.76}
{"molecule": "CCSc1ccc2cc(OC)ccc2[n+]1CC.[I-]", "hERG current change (%, negative = inhibition) at 10uM": 10.8}
{"molecule": "CC(C)C(=O)Nc1ccc(NC(=O)c2ccc(COc3ccccc3)cc2)cc1", "hERG current change (%, negative = inhibition) at 10uM": 16.3}
{"molecule": "O=C(NCC1CCN(Cc2ccccc2F)CC1)Nc1cc(F)ccc1F", "hERG current change (%, negative = inhibition) at 10uM": -59.9}
{"molecule": "CCCn1cnc2cc(NCc3cccc(OC)c3)ccc21", "hERG current change (%, negative = inhibition) at 10uM": -67.2}
{"molecule": "O=C1NC(=O)N(CCc2ccc(F)cc2)C(=O)/C1=C/c1cccs1", "hERG current change (%, negative = inhibition) at 10uM": 16.1}
{"molecule": "CCCCCOC(=O)Cn1c(=O)oc2ccc(C)cc21", "hERG current change (%, negative = inhibition) at 10uM": -10.6}
{"molecule": "Cl.c1ccc(CN(CC2=NCCN2)c2ccccc2)cc1", "hERG current change (%, negative = inhibition) at 10uM": -29.7}
{"molecule": "CCc1ccc(NC(=O)NCCN2CCN(c3ccc(OC)cc3)CC2)cc1", "hERG current change (%, negative = inhibition) at 10uM": -14.1}
{"molecule": "CN1CCN(c2ccccc2NC(=O)COc2ccc(C3CCCCC3)cc2)CC1", "hERG current change (%, negative = inhibition) at 10uM": 16.8}
{"molecule": "COc1ccc(Nc2nc3ccccc3n3nnnc23)cc1", "hERG current change (%, negative = inhibition) at 10uM": -7.93}
{"molecule": "C=CCc1ccc(OCCCN2CCCC(C)C2)c(OC)c1.O=C(O)C(=O)O", "note": "(centres unmarked)", "hERG current change (%, negative = inhibition) at 10uM": -65.8}
{"molecule": "Cc1ccc(N(CC(=O)NCc2ccco2)C(=O)CCC(=O)Nc2nccs2)c(C)c1", "hERG current change (%, negative = inhibition) at 10uM": -22.5}
{"molecule": "Fc1ccccc1-c1[nH]ncc1-c1nnnn1-c1ccccc1", "hERG current change (%, negative = inhibition) at 10uM": 5.39}
{"molecule": "O=[N+]([O-])c1ccc(CN2CCN(c3ncccn3)CC2)cc1", "hERG current change (%, negative = inhibition) at 10uM": -32.2}
{"molecule": "O=S(=O)(Nc1ccc2ccccc2c1)c1ccccc1", "hERG current change (%, negative = inhibition) at 10uM": 1.5}
{"molecule": "Cc1cc(C)cc(NC(=S)NC2CC3CCCC(C2)N3Cc2cccs2)c1", "note": "(centres unmarked)", "hERG current change (%, negative = inhibition) at 10uM": -52.9}
{"molecule": "CCCCOc1cccc(C(=O)N(Cc2ccccc2)C2CCS(=O)(=O)C2)c1", "note": "(centres unmarked)", "hERG current change (%, negative = inhibition) at 10uM": -14.2}
{"molecule": "O=C(NCC1CCCO1)C(c1ccc(F)cc1)N(Cc1ccc(F)cc1)C(=O)Cn1nnc(-c2cccs2)n1", "note": "(centres unmarked)", "hERG current change (%, negative = inhibition) at 10uM": -10.9}
{"molecule": "CCn1cc(C(=O)NCCCN2CCC(C)CC2)c(=O)c2cc(S(=O)(=O)N3CCCC3)ccc21", "hERG current change (%, negative = inhibition) at 10uM": -7.61}
{"molecule": "CCOc1ccccc1CNC(=O)CCC(=O)N1Cc2ccccc2Oc2ncccc21", "hERG current change (%, negative = inhibition) at 10uM": -3.62}
{"molecule": "COc1cc(C(C)=O)ccc1OCC(=O)Nc1ccc(Cl)c(S(=O)(=O)N2CCOCC2)c1", "hERG current change (%, negative = inhibition) at 10uM": -66.7}
{"molecule": "COc1ccc(CCN(C)C(=O)c2ccc(C)c(S(=O)(=O)N3CCCCC3)c2)cc1OC", "hERG current change (%, negative = inhibition) at 10uM": -20.9}
{"molecule": "Cc1ccc(S(=O)(=O)c2nc(-c3cccs3)oc2NCCCN(C)C)cc1", "hERG current change (%, negative = inhibition) at 10uM": -67.8}
{"molecule": "O=CN1CCN(S(=O)(=O)c2ccc(Cl)c(C(=O)O)c2)CC1", "hERG current change (%, negative = inhibition) at 10uM": -2.45}
{"molecule": "O=C(O)CSCC(=O)Nc1ccc(C(=O)O)cc1", "hERG current change (%, negative = inhibition) at 10uM": 12.5}
{"molecule": "CCCCNC(=O)C1CCN(C/C(C)=C/c2ccccc2)CC1.O=C(O)C(=O)O", "hERG current change (%, negative = inhibition) at 10uM": -63}
{"molecule": "CCOC(=O)CC1CCCCN1Cc1cn[nH]c1-c1ccc(F)cc1F", "note": "(centres unmarked)", "hERG current change (%, negative = inhibition) at 10uM": -64.8}
{"molecule": "CCC(=O)C1CCCN(C(=O)CCc2nnc(-c3ccc4c(c3)OCO4)o2)C1", "note": "(centres unmarked)", "hERG current change (%, negative = inhibition) at 10uM": -8.82}
{"molecule": "COc1ccc(/C=N/NC(=O)c2c(C)n(C)c3ccc(OC)cc23)c(OC)c1", "hERG current change (%, negative = inhibition) at 10uM": -14.3}
{"molecule": "O=C(CN1CCCC1)Nc1ccc(OCc2ccccc2)cc1", "hERG current change (%, negative = inhibition) at 10uM": -54.1}
{"molecule": "CN(C)C(=O)Cn1cnc2c(cnn2-c2ccc(F)cc2)c1=O", "hERG current change (%, negative = inhibition) at 10uM": -2.06}
{"molecule": "O=C(Cc1n[nH]c(=O)c2ccccc12)Nc1cccc(S(=O)(=O)N2CCCC2)c1", "hERG current change (%, negative = inhibition) at 10uM": -5.36}
{"molecule": "O=C(c1ccc2c(c1)OCO2)C1CCCN(C(=O)C2CCOCC2)C1", "note": "(centres unmarked)", "hERG current change (%, negative = inhibition) at 10uM": 7.74}
{"molecule": "O=C1N(Cc2cccnc2)C[C@@H]2C[C@@H](c3cccc(OC4CCCC4)c3)N3CCC[C@@]123", "hERG current change (%, negative = inhibition) at 10uM": -69.5}
{"molecule": "Cc1ccccc1N=C/C=C1\\N(C)c2ccccc2C1(C)C", "hERG current change (%, negative = inhibition) at 10uM": -70.7}
{"molecule": "Cc1ccccc1NC(=S)NC(C)C(c1cccs1)N1CCOCC1", "note": "(centres unmarked)", "hERG current change (%, negative = inhibition) at 10uM": 2.05}
{"molecule": "COC(=O)N1[C@H](C)C=C[C@]1(Cc1ccccc1)C(=O)NCCCNc1ncc(C(F)(F)F)cc1Cl", "hERG current change (%, negative = inhibition) at 10uM": -10.5}
{"molecule": "CCN1CCN(Cc2nc(N)nc(Nc3ccc(C)c(C)c3)n2)CC1", "hERG current change (%, negative = inhibition) at 10uM": -65.8}
{"molecule": "CCN(CC)C(=O)c1csc(Nc2ccc(C)cc2)n1", "hERG current change (%, negative = inhibition) at 10uM": -34.8}
{"molecule": "CCN(CC)N=Nc1cccc(NC(C)=O)c1", "hERG current change (%, negative = inhibition) at 10uM": 0.363}
{"molecule": "Cc1ccc(C(=O)Nc2ccccc2N2CCN(C(=O)C(C)C)CC2)cc1C", "hERG current change (%, negative = inhibition) at 10uM": -18.7}
{"molecule": "CCC1CCCCN1CCCNC(=O)CNC(=O)c1nn(-c2ccc(OC)cc2)c(=O)c2ccccc12", "note": "(centres unmarked)", "hERG current change (%, negative = inhibition) at 10uM": -31.9}
{"molecule": "CCc1ccc(N(C(C)=O)C2C=CS(=O)(=O)C2)cc1", "note": "(centres unmarked)", "hERG current change (%, negative = inhibition) at 10uM": -6.3}
{"molecule": "O=C1NC(c2ccccc2)=C(c2ccc3ccccc3n2)C(c2ccccc2)N1", "note": "(centres unmarked)", "hERG current change (%, negative = inhibition) at 10uM": 6.13}
{"molecule": "C=CCNc1ncnc2ccccc12", "hERG current change (%, negative = inhibition) at 10uM": 22.5}
{"molecule": "CCOC(=O)N1CCN(c2ccc(S(=O)(=O)N(Cc3ccccc3)Cc3ccccc3)cn2)CC1", "hERG current change (%, negative = inhibition) at 10uM": -4.41}
{"molecule": "O=C(CCCc1nc2ccccc2s1)NCc1ccc(F)cc1", "hERG current change (%, negative = inhibition) at 10uM": -37.4}
{"molecule": "Cc1noc(C)c1S(=O)(=O)Nc1ccc(C(=O)N2CCN(c3cccc(Cl)c3)CC2)cc1", "hERG current change (%, negative = inhibition) at 10uM": -4.16}
